A short description of this experiment: small molecules captured by biotinylated probe aFST – biochemical, small-molecule microarray, fluorescence 635/667, stem cell growth factor project, primary screen (AID 1086).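 Note: score merges 667 nm fluorescence with signal-to-noise of each printed compound spot.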 The settings on record: higher = more signal.
`COCCOC(=O)N1C(=O)[C@@]2(c3cc(C#CCNC(N)=O)ccc31)[C@H](C(N)=O)[C@H]1C(=O)O[C@H](c3ccccc3)[C@H](c3ccccc3)N1[C@@H]2c1ccc(O)cc1` registered a composite z-score of 0.0377.

`C=C1C(=O)C=C2CN(C(=O)c3ccccc3)[C@@](Cc3ccc(F)cc3)(C(=O)OC)[C@@H]12` yielded a composite z-score of 1.87.

On to `CC(C)(C)OC(=O)N1[C@@H](C=C(Br)Br)COC1(C)C`, for which the composite z-score stood at 0.125.

`O=C1C[C@@](C(=O)NCC(F)(F)F)(c2ccc([N+](=O)[O-])cc2)[C@@H](c2ccc(CO)cc2I)N1CC12CC3CC(CC(C3)C1)C2`: the composite z-score turned out to be 1.08.

`Cc1cccc([C@H]2C[C@H]3C(Br)=C[C@@]2(CO)C(=O)[C@]32CO2)c1` registered a composite z-score of 0.275.

Regarding `COC(=O)C(CC#Cc1ccc2c(c1)[C@]1(C(=O)N2)[C@H](c2ccccc2OCCO)N2[C@H](c3ccccc3)[C@H](c3ccccc3)OC(=O)[C@H]2[C@@H]1C(=O)N1CCN(c2ncccn2)CC1)C(=O)OC`, the composite z-score is 0.255.

As to `O=C1NC(=O)C2C1C=CC(C(O)c1ccc(F)cc1)N2Nc1ccc(Cl)cc1Cl` (stereo unspecified), the composite z-score was 0.0708.

The compound `C=CCOC(=O)[C@@H]1[C@H]2C(=O)O[C@H](c3ccccc3)[C@H](c3ccccc3)N2[C@H](c2ccc(OCCOC(=O)[C@@H]3C[C@@H]4C(=O)N[C@@H](CC(C)C)C(=O)N4[C@@H]3c3ccc(O)cc3)cc2)[C@@]12C(=O)Nc1ccc(I)cc12` had a composite z-score of 0.4.

Regarding `COC(=O)c1ccc(OC)c(/C=C\CC(OC(=O)c2ccncc2)c2ccccc2)c1` (stereo unspecified), the composite z-score is 0.0754.

For the compound `COC(=O)[C@@]1(Cc2ccc(F)cc2)[C@H]2c3cc(C(=O)N4CCCC4)n(CCSCCO)c3C[C@H]2CN1C(=O)c1ccccc1`, the composite z-score amounted to 1.21.

As for `Cc1c(NC(=O)/C(C#N)=C/C=C/c2ccc([N+](=O)[O-])cc2)c(=O)n(-c2ccccc2)n1C`, the composite z-score stood at 0.854.

For `COc1ccc([Si](C)(C)[C@H]2[C@H](CC(=O)N(CCO)Cc3ccccc3)O[C@@]3(C(=O)N(Cc4cccc(N5CCCCC5=O)c4)c4ccccc43)[C@@H]2C)cc1`, the composite z-score amounted to 0.0417.

Consider `O=C1c2ccccc2[C@@]2(Cc3ccccc3N(CC(F)(F)F)C2=O)[C@H](c2ccc(CO)cc2)N1Cc1ccccc1`, for which the composite z-score is -0.0539.

The compound `CC(C)C[C@@H]1NC(=O)[C@@H]2C[C@H](C(=O)NCCCCCNC(=O)CS)[C@H](c3ccc(O)cc3)N2C1=O` had a composite z-score of -0.265.

In turn, `COc1ccc(C(O)C2C=CC3C(=O)N(C)C(=O)C3N2Nc2ccccc2)cc1` (stereo unspecified) gave a composite z-score of 0.791.

`Cc1ccc(S[C@]2(C(=O)NCCN3CCOCC3)CC(=O)N(C(C)C)[C@@H]2c2ccc(CO)cc2I)cc1`: the composite z-score stood at 0.153.

For the compound `COc1ccc([Si](C)(C)[C@H]2[C@H](CC(=O)N(CCO)Cc3ccccc3)O[C@@]3(C(=O)N(Cc4ccc(N5C(=O)c6cccc7cccc5c67)cc4)c4ccccc43)[C@@H]2C)cc1`, the composite z-score is 0.193.

On to `COC(=O)[C@@]1(Cc2ccccc2)[C@H]2c3cc(C(=O)N(C)C)n(CCF)c3C[C@H]2CN1C(=O)c1ccccc1`, for which the composite z-score came to 0.974.

`C=CCC(OC(C)=O)[C@@H]1[C@@H](N(Cc2ccc(-c3ccccc3)cc2)C(=O)Cc2ccc(OC)cc2)c2cc(OCCCO)ccc2N1C(=O)c1ccc2ccccc2c1` (stereo partly specified) registered a composite z-score of 0.544.

For `C=C(C(=O)CC[C@@H](OC(=O)c1cccnc1)c1cccc(OCCO)c1)C(C)C`, the composite z-score amounted to 0.267.

As for `CCCC=C(CCC)[C@@H](NC(=O)c1ccc(C(=O)OC)cc1)c1ccc(C(=O)OC)cc1`, the composite z-score worked out at 0.484.

Compound `[N-]=[N+]=NCc1ccccc1C[C@]1(C(=O)N2CCCCC2)COC(c2ccc(OCCCO)cc2)=N1` gave a composite z-score of 1.68.

`COC(=O)[C@@]1(Cc2ccc(F)cc2)[C@H]2c3cc(C(=O)N4CCCC4)n(Cc4ccc(OC(F)(F)F)cc4)c3C[C@H]2CN1C(=O)c1ccccc1` showed a composite z-score of 0.401.

Regarding `Cc1ccc(S[C@]2(C(=O)NCc3ccccc3)CC(=O)N(Cc3ccccc3C(F)(F)F)[C@@H]2c2ccc(CO)cc2I)cc1`, the composite z-score is -0.319.

With `COCCOC(=O)N1C(=O)[C@@]2(c3cc(C#CC4(O)CCCCCC4)ccc31)[C@H](C(N)=O)[C@H]1C(=O)O[C@H](c3ccccc3)[C@H](c3ccccc3)N1[C@@H]2c1ccc(OCCO)cc1`, the composite z-score stood at 0.388.

Consider `OCCCc1cc[n+](Cc2cc3c(cc2Br)OCO3)cc1`, for which the composite z-score was -0.222.

Values taken from PubChem BioAssay.
